What all share (test): DAPPL (digital affinity profiling via proximity ligation, sequencing); 10 mM Tris-HCl pH 7.5, 50 mM NaCl, 1 mM DTT, 4% glycerol, room temperature, 30 min; GST-TFs on glutathione beads, 16-mer random dsDNA library, 0.1% formaldehyde crosslink after washing; high values mean tight binding
The target of one experiment is T1, ELK1 (Homo sapiens, UniProt P19419 1-428).
T1 sequence: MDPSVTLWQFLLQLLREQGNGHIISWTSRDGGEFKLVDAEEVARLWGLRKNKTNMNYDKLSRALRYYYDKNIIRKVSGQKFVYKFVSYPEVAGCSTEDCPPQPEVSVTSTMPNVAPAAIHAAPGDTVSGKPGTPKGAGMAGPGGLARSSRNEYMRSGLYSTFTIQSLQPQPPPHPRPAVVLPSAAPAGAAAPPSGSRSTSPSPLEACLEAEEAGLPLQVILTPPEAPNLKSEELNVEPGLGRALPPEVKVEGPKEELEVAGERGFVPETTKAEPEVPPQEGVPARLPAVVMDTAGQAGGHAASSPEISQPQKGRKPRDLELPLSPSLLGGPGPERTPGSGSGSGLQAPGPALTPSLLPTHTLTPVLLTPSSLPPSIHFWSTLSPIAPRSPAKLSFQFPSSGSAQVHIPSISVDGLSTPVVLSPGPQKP
As to conditions: protein: recombinant; tags: N-terminal GST; dsDNA, one strand shown. A digest of the protocol: (§1)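 A tag-only sample was pooled with DNA-barcoded human transcription factors that had been expressed in yeast as GST fusions and captured on glutathione beads. The pools were incubated for 30 min at room temperature with 200 nmole of a random double-stranded 16-mer DNA library in Tris/NaCl/DTT/glycerol buffer, then washed, crosslinked with 0.1% formaldehyde, proximity-ligated (BsaI/T4 ligase, 1 h, 37 °C), PCR-amplified and sequenced on an Illumina NextSeq500. Binding signal is each hexamer's read frequency for a factor divided by its frequency for the tag-only sample.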

A further experiment addresses T2, GABPA (Homo sapiens, UniProt Q06546 1-454).
T2 sequence: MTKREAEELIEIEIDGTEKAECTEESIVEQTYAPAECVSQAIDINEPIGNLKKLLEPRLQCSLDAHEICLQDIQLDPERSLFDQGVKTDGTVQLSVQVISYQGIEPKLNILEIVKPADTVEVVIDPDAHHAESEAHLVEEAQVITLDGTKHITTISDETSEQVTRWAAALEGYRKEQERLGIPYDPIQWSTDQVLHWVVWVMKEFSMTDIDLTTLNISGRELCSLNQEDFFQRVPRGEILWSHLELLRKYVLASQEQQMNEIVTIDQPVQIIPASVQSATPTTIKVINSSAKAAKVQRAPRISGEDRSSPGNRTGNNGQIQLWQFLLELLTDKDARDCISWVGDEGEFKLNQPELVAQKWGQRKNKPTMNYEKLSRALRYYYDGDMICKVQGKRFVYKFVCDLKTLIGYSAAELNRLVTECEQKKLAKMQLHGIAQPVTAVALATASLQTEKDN
As to conditions: protein: recombinant; tags: N-terminal GST; dsDNA, one strand shown. A digest of the protocol:
as §1

In another experiment the target is ELF1 (Homo sapiens, UniProt P32519 1-619). As to conditions: protein: recombinant; tags: N-terminal GST; dsDNA, one strand shown. A digest of the protocol:
as §1

The target in the next experiment is T3, EHF (Homo sapiens, UniProt Q9NZC4 1-300).
T3 sequence: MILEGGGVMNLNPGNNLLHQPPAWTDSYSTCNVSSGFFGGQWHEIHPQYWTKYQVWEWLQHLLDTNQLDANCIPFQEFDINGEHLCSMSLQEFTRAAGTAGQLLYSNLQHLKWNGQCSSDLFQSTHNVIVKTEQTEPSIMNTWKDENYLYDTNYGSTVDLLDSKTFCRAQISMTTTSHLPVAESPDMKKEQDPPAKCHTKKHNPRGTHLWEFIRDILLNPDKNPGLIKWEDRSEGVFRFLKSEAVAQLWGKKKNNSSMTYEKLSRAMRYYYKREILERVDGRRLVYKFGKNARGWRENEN
As to conditions: protein: recombinant; tags: N-terminal GST; dsDNA, one strand shown. In outline:
as §1

In a further experiment the target is SPIB (Homo sapiens, UniProt Q01892 1-262). As to conditions: protein: recombinant; tags: N-terminal GST; dsDNA, one strand shown. A digest of the protocol:
as §1

A further experiment addresses T4, ELK3 (Homo sapiens, UniProt P41970 1-407).
T4 sequence: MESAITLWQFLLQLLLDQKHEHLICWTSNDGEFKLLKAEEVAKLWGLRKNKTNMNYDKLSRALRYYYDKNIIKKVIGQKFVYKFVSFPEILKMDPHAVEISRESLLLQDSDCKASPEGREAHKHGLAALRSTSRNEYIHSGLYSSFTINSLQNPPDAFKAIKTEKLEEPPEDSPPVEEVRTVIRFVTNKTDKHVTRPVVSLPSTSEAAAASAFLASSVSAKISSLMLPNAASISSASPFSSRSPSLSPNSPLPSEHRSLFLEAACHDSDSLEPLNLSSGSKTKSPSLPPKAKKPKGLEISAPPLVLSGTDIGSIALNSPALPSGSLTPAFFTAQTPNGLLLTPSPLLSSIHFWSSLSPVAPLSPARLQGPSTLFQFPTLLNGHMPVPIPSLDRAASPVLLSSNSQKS
As to conditions: protein: recombinant; tags: N-terminal GST; dsDNA, one strand shown. In outline:
as §1

A further experiment concerns the target HSF1 (Homo sapiens, UniProt Q00613 1-529). As to conditions: protein: recombinant; tags: N-terminal GST; chain copies: 3; dsDNA, one strand shown. In outline:
as §1

The next experiment has as its target T5, SPIC (Homo sapiens, UniProt Q8N5J4 1-248).
T5 sequence: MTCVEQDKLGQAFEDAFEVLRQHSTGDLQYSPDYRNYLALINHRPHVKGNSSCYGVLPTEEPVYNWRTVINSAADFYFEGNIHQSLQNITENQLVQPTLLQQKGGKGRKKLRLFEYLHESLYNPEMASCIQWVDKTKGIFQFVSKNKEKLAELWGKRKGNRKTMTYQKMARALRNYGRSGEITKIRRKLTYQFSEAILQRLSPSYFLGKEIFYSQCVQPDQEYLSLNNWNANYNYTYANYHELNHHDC
As to conditions: protein: recombinant; tags: N-terminal GST; dsDNA, one strand shown. A digest of the protocol:
as §1

For another experiment, the target named is ELF4 (Homo sapiens, UniProt Q99607 1-663). As to conditions: protein: recombinant; tags: N-terminal GST; dsDNA, one strand shown. A digest of the protocol:
as §1

The target in the next experiment is T6, ELF3 (Homo sapiens, UniProt P78545 1-371).
T6 sequence: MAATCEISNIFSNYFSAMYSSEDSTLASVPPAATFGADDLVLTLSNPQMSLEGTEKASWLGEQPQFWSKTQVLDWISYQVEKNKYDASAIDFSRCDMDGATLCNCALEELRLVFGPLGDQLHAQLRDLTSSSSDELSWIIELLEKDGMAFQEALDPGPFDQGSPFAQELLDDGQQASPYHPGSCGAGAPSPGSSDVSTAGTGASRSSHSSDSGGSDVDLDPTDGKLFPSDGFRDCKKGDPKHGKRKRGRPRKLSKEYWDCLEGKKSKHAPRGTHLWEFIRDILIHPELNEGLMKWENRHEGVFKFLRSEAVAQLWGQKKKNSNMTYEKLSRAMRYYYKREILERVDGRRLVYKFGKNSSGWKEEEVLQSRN
As to conditions: protein: recombinant; tags: N-terminal GST; dsDNA, one strand shown. A digest of the protocol: as §1

A further experiment has as its target T7, ERF (Homo sapiens, UniProt P50548 1-548).
T7 sequence: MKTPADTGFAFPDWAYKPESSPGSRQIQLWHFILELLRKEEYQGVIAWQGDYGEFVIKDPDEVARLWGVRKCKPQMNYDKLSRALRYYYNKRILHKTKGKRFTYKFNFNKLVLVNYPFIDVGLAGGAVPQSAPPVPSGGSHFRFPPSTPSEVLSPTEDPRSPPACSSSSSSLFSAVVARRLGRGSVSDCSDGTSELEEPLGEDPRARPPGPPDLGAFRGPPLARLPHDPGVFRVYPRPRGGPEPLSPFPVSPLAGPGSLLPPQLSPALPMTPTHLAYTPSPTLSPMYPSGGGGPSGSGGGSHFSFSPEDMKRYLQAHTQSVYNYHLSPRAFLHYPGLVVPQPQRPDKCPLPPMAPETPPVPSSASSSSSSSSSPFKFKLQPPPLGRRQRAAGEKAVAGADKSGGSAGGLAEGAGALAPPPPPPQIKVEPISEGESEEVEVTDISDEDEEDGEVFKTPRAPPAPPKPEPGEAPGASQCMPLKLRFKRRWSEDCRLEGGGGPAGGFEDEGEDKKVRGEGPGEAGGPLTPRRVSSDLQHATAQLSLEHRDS
As to conditions: protein: recombinant; tags: N-terminal GST; dsDNA, one strand shown. A digest of the protocol:
as §1

The next experiment deals with T8, ETS2 (Homo sapiens, UniProt P15036 1-469).
T8 sequence: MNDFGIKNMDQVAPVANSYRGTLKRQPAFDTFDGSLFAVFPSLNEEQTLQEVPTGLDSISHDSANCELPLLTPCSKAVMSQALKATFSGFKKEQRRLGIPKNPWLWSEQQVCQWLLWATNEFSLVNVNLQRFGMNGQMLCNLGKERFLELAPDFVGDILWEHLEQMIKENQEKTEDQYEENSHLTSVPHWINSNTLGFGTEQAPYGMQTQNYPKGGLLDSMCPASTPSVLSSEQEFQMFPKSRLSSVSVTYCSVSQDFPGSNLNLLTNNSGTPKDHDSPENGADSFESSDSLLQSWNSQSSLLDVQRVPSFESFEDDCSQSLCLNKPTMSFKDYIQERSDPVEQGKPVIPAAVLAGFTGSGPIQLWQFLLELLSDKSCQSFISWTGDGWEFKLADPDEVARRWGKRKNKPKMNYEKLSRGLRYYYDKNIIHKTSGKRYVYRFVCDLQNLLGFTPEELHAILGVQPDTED
As to conditions: protein: recombinant; tags: N-terminal GST; dsDNA, one strand shown. In outline: as §1

In another experiment the target is T9, ELK4 (Homo sapiens, UniProt P28324-2 1-405).
T9 sequence: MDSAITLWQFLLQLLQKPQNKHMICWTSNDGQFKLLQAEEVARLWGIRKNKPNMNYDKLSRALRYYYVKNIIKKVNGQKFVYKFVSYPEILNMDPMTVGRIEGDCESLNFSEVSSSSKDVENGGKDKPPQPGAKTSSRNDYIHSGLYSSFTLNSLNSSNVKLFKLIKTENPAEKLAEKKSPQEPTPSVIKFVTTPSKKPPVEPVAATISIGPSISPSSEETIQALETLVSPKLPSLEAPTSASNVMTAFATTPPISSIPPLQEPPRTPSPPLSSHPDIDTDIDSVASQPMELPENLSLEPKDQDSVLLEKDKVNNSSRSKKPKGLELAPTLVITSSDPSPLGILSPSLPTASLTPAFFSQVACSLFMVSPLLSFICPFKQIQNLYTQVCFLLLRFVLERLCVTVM
As to conditions: protein: recombinant; tags: N-terminal GST; dsDNA, one strand shown. A digest of the protocol: as §1

A further experiment concerns the target CRX (Homo sapiens, UniProt O43186 1-299). As to conditions: protein: recombinant; tags: N-terminal GST; dsDNA, one strand shown. A digest of the protocol: as §1

HSF1, sequence (Q00613 whole entry): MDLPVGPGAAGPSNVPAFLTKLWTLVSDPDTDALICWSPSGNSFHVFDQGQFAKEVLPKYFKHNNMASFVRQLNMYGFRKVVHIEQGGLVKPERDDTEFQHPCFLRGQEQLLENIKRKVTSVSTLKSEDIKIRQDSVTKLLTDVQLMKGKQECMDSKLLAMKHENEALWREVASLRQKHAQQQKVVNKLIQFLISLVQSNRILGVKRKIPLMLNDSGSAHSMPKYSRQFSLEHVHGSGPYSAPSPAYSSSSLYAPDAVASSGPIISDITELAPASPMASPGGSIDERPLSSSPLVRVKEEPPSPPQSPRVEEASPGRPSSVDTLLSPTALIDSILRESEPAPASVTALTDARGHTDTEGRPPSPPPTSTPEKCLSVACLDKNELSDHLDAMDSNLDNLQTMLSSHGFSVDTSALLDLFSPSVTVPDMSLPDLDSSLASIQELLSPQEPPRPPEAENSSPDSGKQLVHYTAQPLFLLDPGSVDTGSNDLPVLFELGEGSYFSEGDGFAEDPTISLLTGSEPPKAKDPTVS
ELF4, sequence (Q99607 whole entry): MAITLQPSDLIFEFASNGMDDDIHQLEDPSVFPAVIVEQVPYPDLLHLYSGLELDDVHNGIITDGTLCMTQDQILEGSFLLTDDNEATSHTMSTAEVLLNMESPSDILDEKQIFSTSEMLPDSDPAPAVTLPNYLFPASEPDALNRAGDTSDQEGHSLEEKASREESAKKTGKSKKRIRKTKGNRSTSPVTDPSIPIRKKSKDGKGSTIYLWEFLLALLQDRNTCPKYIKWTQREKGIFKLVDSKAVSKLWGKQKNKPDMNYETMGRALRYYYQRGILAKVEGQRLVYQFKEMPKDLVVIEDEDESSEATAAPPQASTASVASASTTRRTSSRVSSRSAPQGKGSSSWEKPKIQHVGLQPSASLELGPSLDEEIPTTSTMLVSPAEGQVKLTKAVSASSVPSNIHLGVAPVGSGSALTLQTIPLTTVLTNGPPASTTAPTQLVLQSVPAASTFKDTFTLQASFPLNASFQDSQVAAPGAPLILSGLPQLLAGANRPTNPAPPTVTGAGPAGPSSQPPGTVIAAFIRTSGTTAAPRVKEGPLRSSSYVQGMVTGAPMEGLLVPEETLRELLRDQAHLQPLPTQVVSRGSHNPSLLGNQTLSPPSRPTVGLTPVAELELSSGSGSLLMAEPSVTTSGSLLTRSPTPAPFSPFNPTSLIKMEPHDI
SPIB, sequence (Q01892 whole entry): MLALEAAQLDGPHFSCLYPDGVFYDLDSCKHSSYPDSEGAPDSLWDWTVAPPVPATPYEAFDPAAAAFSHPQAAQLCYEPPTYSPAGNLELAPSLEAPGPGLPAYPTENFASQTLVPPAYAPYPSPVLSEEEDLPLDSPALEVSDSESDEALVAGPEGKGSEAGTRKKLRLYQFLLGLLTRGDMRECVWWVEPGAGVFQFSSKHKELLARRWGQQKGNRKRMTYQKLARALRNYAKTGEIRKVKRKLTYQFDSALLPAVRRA
ELF1, sequence (P32519 whole entry): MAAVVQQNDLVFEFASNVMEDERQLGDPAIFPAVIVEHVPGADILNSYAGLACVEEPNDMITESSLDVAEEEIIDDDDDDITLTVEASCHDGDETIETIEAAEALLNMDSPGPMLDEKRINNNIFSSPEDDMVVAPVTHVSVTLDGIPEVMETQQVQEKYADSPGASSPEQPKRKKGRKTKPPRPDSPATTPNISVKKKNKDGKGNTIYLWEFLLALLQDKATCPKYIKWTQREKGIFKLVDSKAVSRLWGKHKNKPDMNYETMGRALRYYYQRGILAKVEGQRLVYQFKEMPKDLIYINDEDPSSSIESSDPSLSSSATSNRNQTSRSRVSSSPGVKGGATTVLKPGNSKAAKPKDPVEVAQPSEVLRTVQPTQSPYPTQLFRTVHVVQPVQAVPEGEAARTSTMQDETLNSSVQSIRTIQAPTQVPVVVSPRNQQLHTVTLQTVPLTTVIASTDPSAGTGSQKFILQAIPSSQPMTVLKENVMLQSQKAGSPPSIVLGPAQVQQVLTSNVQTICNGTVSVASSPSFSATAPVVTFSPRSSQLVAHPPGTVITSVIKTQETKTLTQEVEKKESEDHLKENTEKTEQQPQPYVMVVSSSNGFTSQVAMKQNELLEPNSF
CRX, sequence (O43186 whole entry): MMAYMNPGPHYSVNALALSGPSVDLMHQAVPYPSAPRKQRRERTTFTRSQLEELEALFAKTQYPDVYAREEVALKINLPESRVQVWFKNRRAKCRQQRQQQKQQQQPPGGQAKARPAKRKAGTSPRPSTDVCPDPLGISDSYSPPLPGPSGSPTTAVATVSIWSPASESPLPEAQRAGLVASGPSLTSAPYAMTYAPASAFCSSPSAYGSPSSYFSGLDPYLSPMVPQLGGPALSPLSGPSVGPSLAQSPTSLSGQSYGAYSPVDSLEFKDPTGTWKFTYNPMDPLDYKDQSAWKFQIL

As for GCCGAA, the binding signal was 1 fold enrichment (6-mer frequency, TF over GST control) with ELK1; 1.02 fold enrichment (6-mer frequency, TF over GST control) with GABPA; 1.01 fold enrichment (6-mer frequency, TF over GST control) with ELF1; 1.03 fold enrichment (6-mer frequency, TF over GST control) with EHF; 1.02 fold enrichment (6-mer frequency, TF over GST control) with SPIB; 1.06 fold enrichment (6-mer frequency, TF over GST control) in the experiment with ELK3. The binding signal in the experiment with HSF1 is 1.14 fold enrichment (6-mer frequency, TF over GST control); with SPIC, 1.09 fold enrichment (6-mer frequency, TF over GST control); in the experiment with ELF4 it was 1.06 fold enrichment (6-mer frequency, TF over GST control); with ELF3 it was 1.02 fold enrichment (6-mer frequency, TF over GST control); with ERF, 1.05 fold enrichment (6-mer frequency, TF over GST control); with ETS2, 1.04 fold enrichment (6-mer frequency, TF over GST control).

For the sequence TCCAGC, the binding signal in the experiment with ELK1 was 1.03 fold enrichment (6-mer frequency, TF over GST control); with EHF, 1.04 fold enrichment (6-mer frequency, TF over GST control); with ELK3 it was 1.07 fold enrichment (6-mer frequency, TF over GST control); in the experiment with HSF1 it was 1.44 fold enrichment (6-mer frequency, TF over GST control); with SPIC, 1.06 fold enrichment (6-mer frequency, TF over GST control); in the experiment with ELK4, 1.17 fold enrichment (6-mer frequency, TF over GST control). The binding signal with CRX is 1.08 fold enrichment (6-mer frequency, TF over GST control).

For the sequence TACCAG, the binding signal with HSF1 is 1.22 fold enrichment (6-mer frequency, TF over GST control).
